# Results: PubChem BioAssay AID651871 (Sanford-Burnham Center for Chemical Genomics, 2012)
# “And” between values parts separate entries of the source, which are not always exact repeats. Equal entries are not always repeated.
# Test system: H9c2
# Experiment: cardiomyocyte survival under oxidative or metabolic stress – cell-based, panel, H9c2 and HL-1, ATP luminescence, set 2, SAR follow-up (AID 651871);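 further: cells exposed to stressor for 2 h before ATP readout; reference of the scale not given here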
# Details: H9c2/HL-1 cardiomyocytes, 2-deoxyglucose stress, with 2-deoxyglucose; run 10, at 79 µM (top of the series) unless noted
row,Compound,activity (protection/inhibition)
1,COc1ccc2c(c1OC)C(=O)N1c3ccccc3C(=O)N(Cc3cccc(Cl)c3Cl)C21 (stereo not drawn),76% and 73.8% and -3.2%
2,CCOC(=O)c1cccc(NC(=O)CNC(=O)c2cc(-c3cc(OC)c(OC)c(OC)c3)nc3ccccc23)c1,"82.3% [run 10, at 39.5 µM]"
3,COc1ccc2nc(-c3cc(OC)c(OC)c(OC)c3)cc(C(=O)NCC(=O)Nc3ccc(C(C)=O)cc3)c2c1,78.3%
